High-throughput results as filed in PubChem BioAssay.
Most compounds without a hit are left out; they make up all but 12% or so of the library.
G9a block: inhibitors of human histone lysine methyltransferase G9a; Q96KQ7; G9a H3K9 monomethylation, AlphaScreen, 2 h; Potency, µM (series often up to 102 µM), for the others: top-dose activity, negative = inhibition, most hits filed as inhibitors; hit rate 8.8% among 350,000; note: potency is the fitted concentration of half-maximal effect; % is set by controls: 0 for no effect and ±100 for the full control effect; nearly all actives have a fitted effect of over 75% in size
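Quantitative HTS format: methyltransferase activity on a biotin-tagged H3K9 peptide is measured by AlphaScreen, using a rabbit anti-monomethyl-H3K9 antibody with streptavidin donor and anti-IgG acceptor beads. Final levels are 20 nM enzyme, 500 nM peptide, 20 uM SAM; 2 h RT.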
BAZ2B inh: blocks human BAZ2B; Q9UIF8; hit rate 4.4% among 360,000; AlphaScreen BAZ2B-H3K14Ac peptide displacement; Potency, µM (highest dose often 114 µM), for the others: at the top dose activity change, negative = inhibition, hits mostly inhibitors; AID 504333; note: potency is the fitted concentration of half-maximal effect; % is set by controls: 0 for no effect and ±100 for the full control effect; nearly all actives have a fitted effect of over 60% in size
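AlphaScreen displacement of biotin-H3(5-23)K14Ac peptide (50 nM final) from BAZ2B (50 nM final) in PBS pH 7.4, 0.01% Tween-20; complex preformed 30 min RT, then compounds (top 110 uM) 30 min RT, beads 20 min dark.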
HP1b binding inh: HP1-beta chromodomain-methylated histone interaction inhibition; P83916; hit rate 0.56% among 390,000; AlphaScreen HP1-beta / biotin-H3K9me3 peptide binding; Potency, µM (series often up to 114 µM), for the others: top-dose activity change, negative = inhibition, most hits filed as inhibitors; note: potency is the fitted concentration of half-maximal effect; nearly all actives have a fitted effect of over 70% in size
Target sequence (P83916 whole entry, looked up): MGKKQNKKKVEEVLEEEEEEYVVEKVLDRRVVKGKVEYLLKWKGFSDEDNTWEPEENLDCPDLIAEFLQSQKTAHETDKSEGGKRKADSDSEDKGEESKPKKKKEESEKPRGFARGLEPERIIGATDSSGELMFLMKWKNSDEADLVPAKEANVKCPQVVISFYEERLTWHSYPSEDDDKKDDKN
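HP1-beta protein (50 nM final) preincubated 30 min at room temperature with biotinylated H3(1-18)K9me3 peptide (50 nM) in PBS pH 7.4, 0.01% Tween-20, then compound added for 30 min. AlphaScreen streptavidin donor/nickel chelate acceptor beads (10 ug/mL final), 30 min dark, luminescence read.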
PLK1 PBD inh: blocks phosphopeptide binding to human PLK1 polo-box domain; Plk1 PBD binding of FITC phosphopeptide, fluorescence polarization; Potency, µM, for the others: max response, negative = inhibition, most hits filed as inhibitors; hit rate 2.8% among 360,000; note: potency is the fitted concentration of half-maximal effect; series mostly up to about 57 µM; % is set by controls: 0 for no effect and ±100 for the full control effect; nearly all actives have a fitted effect of over 65% in size
PI5P4K alpha inh: PI5P4K alpha (human) kinase inhibition | hit rate 1.2% among 330,000 | max response, % | PI5P4Kalpha enzyme, ADP-Glo luminescence, 60 min; active compounds read low | AID 652105 | P48426; active = max response of -50% or lower; inconclusive = between -30% and -50%; inactive = -30% or higher; note: value at the top dose of about 77 µM; % is set by controls: 0 for no effect and ±100 for the full control effect
Target sequence (P48426 whole entry, looked up): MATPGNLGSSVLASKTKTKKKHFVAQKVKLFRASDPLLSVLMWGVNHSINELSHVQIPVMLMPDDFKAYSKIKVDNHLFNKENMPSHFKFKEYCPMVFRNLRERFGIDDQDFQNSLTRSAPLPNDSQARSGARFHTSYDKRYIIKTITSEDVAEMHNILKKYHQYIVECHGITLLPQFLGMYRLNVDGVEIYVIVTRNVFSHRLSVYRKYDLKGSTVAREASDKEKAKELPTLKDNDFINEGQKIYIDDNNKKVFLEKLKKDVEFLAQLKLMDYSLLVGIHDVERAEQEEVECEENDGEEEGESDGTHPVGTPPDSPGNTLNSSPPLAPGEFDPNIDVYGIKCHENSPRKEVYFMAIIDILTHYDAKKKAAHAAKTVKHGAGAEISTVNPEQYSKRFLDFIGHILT
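Luminescence from ADP-Glo served as readout of PI5P4Kalpha activity in a qHTS format. Reaction: enzyme, substrate, compound, ATP at 5 microM final, 60 min at RT.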
JMJD2A Tudor: JMJD2A Tudor domain (human) inhibition | hit rate 4.4% among 390,000 | AID 504339 | Potency, µM (top dose mostly 114 µM), inactives show at the highest dose activity change, negative = inhibition, actives largely listed as inhibitors | O75164 | AlphaScreen JMJD2A-Tudor / H3K4me3 peptide binding; note: potency is the fitted concentration of half-maximal effect; % is set by controls: 0 for no effect and ±100 for the full control effect; nearly all actives have a fitted effect of over 50% in size
Active calls of the source: *; ? = inconclusive; · = no result shown; [ ] = another dose, or the depositor's remark. Unless noted, calls come from the whole dose curve; as a rule, active = well fitted curve in the direction sought with a large enough effect; inconclusive = small, poorly fitted or top-dose-only effect, or another doubt; inactive = no such curve, though single readings can be large; an effect the other way counts as inactive or inconclusive.

SMILES	G9a block	BAZ2B inh	HP1b binding inh	PLK1 PBD inh	PI5P4K alpha inh	JMJD2A Tudor
CC(C)OC(=O)c1ccc(N2CCN(c3ccc(F)cc3)CC2)nc1	26%[2.33 µM]	5%	17%	27µM*	-2	?
Cc1c(C(=O)N2CCOCC2)c(S(=O)(=O)Nc2ccc(Br)cc2F)c(C)n1C	3%	-16%[57.1 µM]	-5%	27µM*	-16	18µM*
Cc1ccsc1CNC12CC3CC(CC(C3)C1)C2	·	-15%	12%	-5%	4	-23%
CCOC(=O)N1CCN(c2cc(=O)n(-c3ccccc3C)c(=O)[nH]2)CC1	-38%	·	20%	-8%	2	-4%
COc1cc(NC(=O)CCc2c(C)nn(-c3ccc4nncn4n3)c2C)cc(OC)c1OC	1%[59 µM]	0%	23%[57 µM]	·	·	4%
COc1ccc(-n2cc(-c3ccc(Cl)cc3)[nH]c2=S)cc1	·	-2%	47%	-3%	-5	0%
Cc1ccc(CN2CCC(N3CC(C)OC(C)C3)CC2)cc1 (centres undefined)	13µM*	56µM*	?	1%	-5	22µM*
Cc1nnc(N2CCN(c3ccc(Cl)cc3)CC2)c2c1nnn2Cc1ccc(F)cc1	10%[59 µM]	-18%	57%	·	·	-14%
COc1ccc(NC(=O)CN(C)C(=O)Cc2ccc(-c3ccccc3)cc2)cc1	?	6%	21%	-6%	-27	100µM*
CCOc1ccc(C(=S)N2CCOCC2)cc1OCC	32µM*	8%	-24%	?	·	-11%
Cc1cc(C)cc(OCC(=O)N2N=C(C(F)(F)F)CC2(O)C(C)(C)C)c1 (centres undefined)	1.6µM*	-3%	10%	-11%	-3	-9%[57.1 µM]
CCOc1cc(C(=O)Nc2ccc3c(c2)OCO3)ccc1OC(F)F	-26%[59 µM]	1%	14%	0%	·	0%
COc1ccc(CCC(=O)Nc2sccc2C#N)cc1	?	·	34%	-9%	-9	-13%
NC(=O)C(=CNc1nc(-c2ccc(Cl)c(Cl)c2)cs1)C(N)=O	·	45µM*	·	·	·	·
CN1CCc2c(sc3c2C(=O)NC(c2ccc(OC(=O)c4ccccc4)cc2)N3)C1 (centres undefined)	13µM*	-17%	-5%	·	·	-30%
COc1cc(/C=N/NC(=O)c2c(C)nc3ccc(Cl)cn23)cc(OC)c1OC	·	?	157%	21µM*	-28	22µM*
CNc1oc(-c2ccccc2)nc1S(=O)(=O)c1ccc(C)cc1	?	-20%	33%	-8%	-2	-17%
CSc1ccc(OC2CCN(Cc3ccccc3)CC2)cc1	-40%[59 µM]	-38%	-22%	-1%	3	?
COc1ccc(C(=O)CSc2nnc(CNC(=O)c3ccccc3)n2C)cc1	·	-4%	30%	-1%	7	3%
COc1ccc(N2CCN(C(=O)COC(=O)CNC(=O)c3ccc(Cl)cc3Cl)CC2)cc1	45µM*	-30%	-10%	-7%	1	-13%
O=C(Cc1csc(NC(=O)Nc2ccc(Cl)cc2)n1)NCc1cccnc1	?	?	4%	-4%	-10	-31%
CC1CN(C(=O)c2cc3cc([N+](=O)[O-])ccc3oc2=O)CC(C)O1 (centres undefined)	0%	-18%	-19%	-11%	5	-2%
O=Cc1cc2cc3c(cc2nc1Cl)OCCO3	-3%	-2%	59%	5%	0	-2%
CN(C)c1ccc(C=c2c3ccccc3n3c2cc(-c2ccccc2)[n+]3C)cc1	·	·	50µM*	-1%	-51*	32µM*
COc1cc(C(=O)NC2=C(C#N)CCC2)cc(OC)c1OC	50µM*	-31%	7%	-7%	1	-13%
SMILES	G9a block	BAZ2B inh	HP1b binding inh	PLK1 PBD inh	PI5P4K alpha inh	JMJD2A Tudor
CCOC(=O)Cc1cnc(NC(=O)Cn2nnc(-c3ccc(OCC)cc3)n2)s1	3%	2%	-13%	24µM*	-7	-1%[11.4 µM]
Oc1c(C(Nc2ccccn2)c2cccnc2)cc(Cl)c2cccnc12 (centres undefined)	28µM*	11µM*	0%	?	1	40µM*
O=C(O)COc1ccc(Br)cc1/C=N/O	56µM*	?	24%	-5%	-6	-32%
S=c1[nH]c2cc(-c3ccccc3)ccc2o1	10µM*	?	14%[57 µM]	?	?	-20%
CCC(C)(C)C(=O)Nc1ncc(S(=O)(=O)c2ccc([N+](=O)[O-])cc2)s1	50µM*	?	-20%	-19%	0	-35%
CCOC(=O)c1ccc2[nH]c3c(c2c1)CN(C)CC3	-12%[59 µM]	-2%	18%	3%	-3	-20%
COc1cccc(C=NNC(=O)c2ccncc2)c1O	·	·	15%	-8%	10	56µM*
CCOc1ccc(NC(=S)N/N=C(\C)Cc2ccc(OC)cc2)cc1	?	?	-24%	?	0	7.1µM*
Oc1cccc(/C=N/N2CCN(c3ccccn3)CC2)c1	·	-27%	17%	-4%	-9	-17%
CCOc1ccc(NC(=O)CSc2oc(-c3cccs3)nc2S(=O)(=O)c2ccc(C)cc2)cc1	10%[59 µM]	-30%	50%	·	·	-28%
COc1cc(C2C3=C(CCCC3=O)Nc3[nH]n(-c4ccccc4)c(=O)c32)ccc1OC(C)=O (centres undefined)	45µM*	?	15%	-13%	3	-27%
CN(C)c1ccc(C(=S)N2CCN(c3ccc([N+](=O)[O-])cc3)CC2)cc1	2.2µM*	7%	?	11µM*	-20	?
O=C(Nc1cccc(F)c1)N1CC2(CCN(C(=O)c3ccco3)CC2)C1	1%[12.7 µM]	·	·	·	·	·
CCOc1ccc(NCC(=O)c2ccc(C)cc2)cc1	-9%[59 µM]	35µM*	-15%	-11%	2	?
COc1cccc(C2C3=C(CCCC3=O)NC3=C2C(=O)c2ccccc23)c1 (centres undefined)	?	-22%	·	·	·	·
O=C(NCC(O)c1ccc([N+](=O)[O-])cc1)C1=COCCO1 (centres undefined)	·	·	18%	-4%	0	-8%
CCOc1ccc(NC(=O)c2c(NC(=O)CNCCN3CCOCC3)sc3c2CCC3)cc1	40µM*	45µM*	3%	-2%	-3	79µM*
CCOc1ccc(C(NC(C)=O)c2ccc(OC)c(OC)c2)cc1 (centres undefined)	1%[59 µM]	1%	14%	-5%	-10	-8%
COc1ccc(NC(=O)c2cc3ccccc3o2)cc1OC	?	-16%	-16%	24µM*	3	?
